From PubChem BioAssay (NCI)
The panel holds about 79,000 compounds, 15% with a hit somewhere; the sample as a whole holds those more often. Calls of active or inactive are those of the source. Cut-off read from the data, not from the text of the source: active = growth inhibition above about 70%; inactive = the rest.

Experiments:
[1] = NCI Yeast Anticancer Drug Screen. Data for the rad52 strain (AID 147);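 note: 0% = growth of vehicle-treated control cultures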; conditions: S. cerevisiae rad52 mutant growth inhibition, active compounds read high
Procedure, shortened: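 DNA repair-defective yeast; compound exposure; growth scored against vehicle controls.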

[2] = NCI Yeast Anticancer Drug Screen. Data for the wt1 strain (AID 149);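 note: 0% = growth of vehicle-treated wt1 cultures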; conditions: S. cerevisiae wt1 strain (SPY 50644) growth inhibition, active compounds read high
Procedure, shortened: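 wt1 strain grown with compound or vehicle; inhibition taken from the growth difference.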

[3] = NCI Yeast Anticancer Drug Screen. Data for the rad50EPP+ strain (AID 151);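 note: 0% = growth of vehicle-treated control cultures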; conditions: S. cerevisiae rad50 mutant strain, active compounds read high
Procedure, shortened: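 rad50EPP+ yeast treated with test compounds. Readout: growth vs vehicle control.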

[4] = NCI Yeast Anticancer Drug Screen. Data for the rad50 strain (AID 155);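 note: 0% = growth of vehicle-only cultures of the same strain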; conditions: S. cerevisiae rad50 strain growth inhibition, active compounds read high
Procedure, shortened: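 DNA repair mutant yeast, compound exposure, growth read-out; inhibition is taken relative to vehicle.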

[5] = NCI Yeast Anticancer Drug Screen. Data for the mec2-1 strain (AID 157); conditions: S. cerevisiae mec2-1 strain, active compounds read high
Procedure, shortened: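 Growth inhibition is read against vehicle-treated controls after compound exposure of the mec2-1 yeast strain, which is defective in DNA damage repair or cell cycle control.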

[6] = NCI Yeast Anticancer Drug Screen. Data for the rad14 strain (AID 159);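 note: 0% = growth of vehicle-treated control cultures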; conditions: S. cerevisiae rad14 strain growth inhibition, active compounds read high
Procedure, shortened: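 DNA repair-defective yeast, compound-exposed; % growth inhibition derived by comparison with vehicle-treated controls.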

[7] = NCI Yeast Anticancer Drug Screen. Data for the sgs1 mgt1 strain (AID 161);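 note: 0% = growth of cultures given vehicle only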; conditions: S. cerevisiae sgs1 mgt1 strain, active compounds read high
Procedure, shortened: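 Yeast cells carrying a defined DNA-repair defect were exposed to test compounds. Growth inhibition was measured relative to vehicle-treated controls.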

[8] = NCI Yeast Anticancer Drug Screen. Data for the CLN2oe strain (AID 163);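 note: 0% = growth of vehicle-only control cultures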; conditions: S. cerevisiae CLN2oe strain, active compounds read high
Procedure, shortened: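 Compound-treated yeast; growth vs vehicle ctrl = % inhibition. Genetically altered strain (cell-cycle control).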

[9] = NCI Yeast Anticancer Drug Screen. Data for the cln2 rad14 strain (AID 165);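 note: 0% = growth equal to vehicle treated cultures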; conditions: S. cerevisiae cln2 rad14 strain, active compounds read high
Procedure, shortened: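 Growth inhibition, relative to vehicle-treated controls, is the read-out. The test organism is a yeast strain with defined genetic alterations, cln2 rad14.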

[10] = NCI Yeast Anticancer Drug Screen. Data for the bub3 strain (AID 167); conditions: S. cerevisiae bub3 mutant strain, active compounds read high
Procedure, shortened: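 In this screen, a yeast mutant lacking normal mitotic checkpoint function is challenged with compound. Relative growth versus vehicle gives the inhibition value.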

[11] = NCI Yeast Anticancer Drug Screen. Data for the wt2 strain (AID 169);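 note: 0% = growth of vehicle-treated yeast cultures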; conditions: S. cerevisiae wt2 strain growth inhibition, active compounds read high
Procedure, shortened: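 Compound exposure of yeast; growth compared with vehicle controls; inhibition reported.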

[12] = NCI Yeast Anticancer Drug Screen. Data for the mlh1 strain (AID 171);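 note: 0% = growth of vehicle-treated control cultures of the same strain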; conditions: S. cerevisiae mlh1 strain growth inhibition, active compounds read high
Procedure, shortened: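 Compounds are applied to a genetically altered yeast strain, and its growth is compared with that of vehicle-treated cultures to give percent inhibition.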

[13] = NCI Yeast Anticancer Drug Screen. Data for the sgs1 strain (AID 173);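 note: 0% = growth of vehicle-only control cultures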; conditions: S. cerevisiae sgs1 mutant, active compounds read high
Procedure, shortened: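 Compounds applied to genetically altered yeast; growth compared with vehicle-treated cultures to give % inhibition.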

[14] = NCI Yeast Anticancer Drug Screen. Data for the mlh1 rad18 strain (AID 175); conditions: S. cerevisiae mlh1 rad18 strain growth inhibition, active compounds read high
Procedure, shortened: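 Cells of a genetically altered yeast strain, deficient in DNA damage repair, were treated with compound. Their growth was then compared with that of vehicle-treated cultures to give inhibition.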

[15] = NCI Yeast Anticancer Drug Screen. Data for the rad18 strain (AID 177); conditions: S. cerevisiae rad18 mutant growth inhibition, active compounds read high
Procedure, shortened: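 Compounds are applied to a repair-deficient yeast strain, and growth is compared with that of vehicle-treated cultures to give percent inhibition.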

[16] = at 5.0 µM (retest, dose inferred, filed as 0.5)
[17] = at 50.0 µM (retest, dose inferred, filed as 5.0)

Measured: growth inhibition

OCCN(CCO)c1ccc2c(c1)Cc1ccccc1-2
inactive: [1]; at 1.2 µM -9% | [1]; at 3.7 µM -15% | [1]; at 11.0 µM 3% | [1]; at 33.0 µM 20% | [1]; at 100.0 µM 43% | [2]; at 1.2 µM 0% | [2]; at 3.7 µM 5% | [2]; at 11.0 µM 6% | [2]; at 33.0 µM 6% | [2]; at 100.0 µM 17% | [3]; at 1.2 µM -6% | [3]; at 3.7 µM -3% | [3]; at 11.0 µM 17% | [3]; at 33.0 µM 43% | [3]; at 100.0 µM 53% | [4]; at 1.2 µM -12% | [4]; at 3.7 µM -15% | [4]; [16] 13% | [4]; at 11.0 µM -13% | [4]; at 33.0 µM 34% | [4]; [17] 48% | [4]; at 50.0 µM 34.1% | [4]; at 100.0 µM 65% | [5]; at 1.2 µM -3% | [5]; at 3.7 µM -4% | [5]; [16] 1% | [5]; at 11.0 µM -4% | [5]; at 33.0 µM -7% | [5]; [17] 12% | [5]; at 50.0 µM -11.8% | [5]; at 100.0 µM 1% | [6]; at 1.2 µM 3% | [6]; at 3.7 µM -4% | [6]; at 11.0 µM 23% | [6]; at 33.0 µM 15% | [6]; at 100.0 µM 31% | [7]; [16] 8% | [7]; at 50.0 µM 52.2% | [8]; at 1.2 µM -9% | [8]; at 3.7 µM -8% | [8]; at 11.0 µM -16% | [8]; at 33.0 µM -11% | [8]; at 100.0 µM -7% | [9]; [16] 6% | [9]; [17] 6% | [9]; at 50.0 µM -2.7% | [10]; at 1.2 µM -9% | [10]; at 3.7 µM -8% | [10]; [16] 2% | [10]; at 11.0 µM -13% | [10]; at 33.0 µM -13% | [10]; [17] 27% | [10]; at 50.0 µM 10.4% | [10]; at 100.0 µM 1% | [11]; at 1.2 µM 5% | [11]; at 3.7 µM 9% | [11]; at 11.0 µM 14% | [11]; at 33.0 µM 29% | [11]; at 100.0 µM 45% | [12]; at 1.2 µM -13% | [12]; at 3.7 µM -7% | [12]; at 11.0 µM -6% | [12]; at 33.0 µM -6% | [12]; at 100.0 µM 26% | [13]; at 1.2 µM -14% | [13]; at 3.7 µM -10% | [13]; at 11.0 µM 13% | [13]; at 33.0 µM 44% | [14]; [16] 23% | [15]; at 1.2 µM -8% | [15]; at 3.7 µM 4% | [15]; at 11.0 µM 18%
active: [7]; [17] 71% | [13]; at 100.0 µM 76% | [14]; [17] 84% | [14]; at 50.0 µM 77.4% | [15]; at 33.0 µM 82% | [15]; at 100.0 µM 90%

CCC(c1ccc(O)cc1)C(CC)c1ccc(OCCN)cc1 (stereo not drawn)
inactive: [1]; at 1.2 µM -5% | [1]; at 3.7 µM 0% | [1]; at 11.0 µM 0% | [1]; at 33.0 µM 11% | [2]; at 1.2 µM -4% | [2]; at 3.7 µM -4% | [2]; at 11.0 µM -8% | [2]; at 33.0 µM -8% | [2]; at 100.0 µM 27% | [3]; at 1.2 µM -3% | [3]; at 3.7 µM 1% | [3]; at 11.0 µM 12% | [3]; at 33.0 µM 1% | [3]; at 100.0 µM 10% | [4]; at 1.2 µM 0% | [4]; at 3.7 µM -1% | [4]; [16] 18% | [4]; at 11.0 µM 3% | [4]; at 33.0 µM 27% | [4]; [17] 69% | [4]; at 50.0 µM 27.9% | [5]; at 1.2 µM -3% | [5]; at 3.7 µM -3% | [5]; [16] -4% | [5]; at 11.0 µM -7% | [5]; at 33.0 µM -4% | [5]; [17] 8% | [5]; at 50.0 µM 6.25% | [5]; at 100.0 µM 64% | [6]; at 1.2 µM -3% | [6]; at 3.7 µM 1% | [6]; at 11.0 µM 3% | [6]; at 33.0 µM 17% | [7]; [16] 0% | [7]; at 50.0 µM 60.1% | [8]; at 1.2 µM -1% | [8]; at 3.7 µM -4% | [8]; at 11.0 µM 5% | [8]; at 33.0 µM 19% | [9]; [16] -2% | [9]; [17] 25% | [9]; at 50.0 µM -1.25% | [10]; at 1.2 µM -2% | [10]; at 3.7 µM -3% | [10]; [16] -19% | [10]; at 11.0 µM -7% | [10]; at 33.0 µM -1% | [10]; [17] 62% | [10]; at 50.0 µM 45.1% | [11]; at 1.2 µM -2% | [11]; at 3.7 µM -9% | [11]; at 11.0 µM 6% | [11]; at 33.0 µM 8% | [12]; at 1.2 µM -3% | [12]; at 3.7 µM -4% | [12]; at 11.0 µM -5% | [12]; at 33.0 µM 12% | [13]; at 1.2 µM -23% | [13]; at 3.7 µM -46% | [13]; at 11.0 µM -18% | [13]; at 33.0 µM 15% | [15]; at 1.2 µM -7% | [15]; at 3.7 µM -6% | [15]; at 11.0 µM -6% | [15]; at 33.0 µM 0%
active: [1]; at 100.0 µM 88% | [4]; at 100.0 µM 88% | [6]; at 100.0 µM 98% | [7]; [17] 76% | [8]; at 100.0 µM 83% | [10]; at 100.0 µM 72% | [11]; at 100.0 µM 92% | [12]; at 100.0 µM 91% | [13]; at 100.0 µM 94% | [15]; at 100.0 µM 91%

Nc1cc(S(N)(=O)=O)ccc1SSc1ccc(S(N)(=O)=O)cc1N
active: [1]; at 100.0 µM 81% | [3]; at 33.0 µM 79% | [3]; at 100.0 µM 93% | [4]; at 50.0 µM 71.6% | [4]; at 100.0 µM 71%
inactive: [1]; at 1.2 µM 1% | [1]; at 3.7 µM 10% | [1]; at 11.0 µM 21% | [1]; at 33.0 µM 50% | [2]; at 1.2 µM 1% | [2]; at 3.7 µM -2% | [2]; at 11.0 µM 0% | [2]; at 33.0 µM 12% | [2]; at 100.0 µM 51% | [3]; at 1.2 µM -2% | [3]; at 3.7 µM 2% | [3]; at 11.0 µM 19% | [4]; at 1.2 µM 5% | [4]; at 3.7 µM 8% | [4]; [16] 13% | [4]; at 11.0 µM 22% | [4]; at 33.0 µM 33% | [4]; [17] 52% | [5]; at 1.2 µM 1% | [5]; at 3.7 µM 5% | [5]; [16] 9% | [5]; at 11.0 µM 12% | [5]; at 33.0 µM 29% | [5]; [17] 10% | [5]; at 50.0 µM 41.1%
